# Laboratory results: PubChem BioAssay (EPA / NIEHS)
# Activity calls are given as the source filed them. The calls were made as follows: active = hit-call score of the fitted dose curve at least 0.9, where 1 is the maximum; inactive = score below 0.9.
# Experiments:
# [1] = read-out: C-C motif chemokine 2 (Homo sapiens) (UniProt P13500); assay: BSK_KF3CT_MCP1: BioMAP Diversity Plus: KF3CT Assay for Monocyte Chemoattractant Protein 1 (MCP1/CCL2) Biomarker Activity (AID 2283073); conditions: primary human keratinocytes with fibroblasts; actives raise or lower the signal
# In short: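 Keratinocytes and foreskin fibroblasts were co-cultured, dosed with chemical, and sampled 24 h later. MCP-1 was quantified by ELISA, and the endpoint was analyzed with bidirectional fitting using DMSO as negative control.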
# [2] = read-out: Matrix Metallopeptidase 9 (MMP9), MMP9 (gene 4318); assay: BSK_KF3CT_MMP9: BioMAP Diversity Plus: KF3CT Assay for Matrix Metallopeptidase 9 (MMP9) Biomarker Activity (AID 2283074); conditions: primary human keratinocytes with fibroblasts; actives raise or lower the signal;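 as to AC50: MMP9 protein level quantified by ELISA in the co-culture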
# In short: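 MMP-9 quantified by ELISA after 24 h chemical treatment of primary human skin keratinocyte/fibroblast co-cultures; gain or loss fitted against DMSO, with parallel SRB staining (0.1% SRB, 560 nm) for overt cytotoxicity.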
# [3] = read-out: urokinase plasminogen activator (uPA), PLAU (gene 5328); assay: BSK_KF3CT_uPA: BioMAP Diversity Plus: KF3CT Assay for urokinase plasminogen activator (uPA) Biomarker Activity (AID 2283075); conditions: primary human keratinocytes with fibroblasts; actives raise or lower the signal
# In short: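 ELISA read-out of uPA 24 h after dosing human skin keratinocytes co-cultured with foreskin fibroblasts. Signal change fitted both ways relative to DMSO; sulforhodamine B on parallel cultures marks overt cytotoxicity.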
# [4] = read-out: CD40, CD40 (gene 958); assay: BSK_LPS_CD40: BioMAP Diversity Plus: LPS Assay for CD40 Biomarker Activity (AID 2283076); conditions: primary human HUVEC with PBMC; actives raise or lower the signal
# In short: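 CD40 signal, measured by ELISA, is fitted in both directions relative to DMSO vehicle. The system is an LPS-driven human vascular primary co-culture of endothelial cells and PBMC, sampled 24 h after compound addition.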
# [5] = read-out: E-selectin (Homo sapiens) (UniProt P16581); assay: BSK_LPS_Eselectin: BioMAP Diversity Plus: LPS Assay for Eselectin Biomarker Activity (AID 2283077); conditions: primary human HUVEC with PBMC; actives raise or lower the signal
# In short: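 Signal of E-selectin, detected by ELISA, served as the endpoint; cells were umbilical vein endothelium with PBMC, read 24 h after treatment. DMSO defined baseline, and both increases and decreases were fitted.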
# [6] = read-out: Interleukin-8 (IL8), CXCL8 (gene 3576); assay: BSK_LPS_IL8: BioMAP Diversity Plus: LPS Assay for Interleukin-8 (IL8) Biomarker Activity (AID 2283078); conditions: primary human HUVEC with PBMC; actives raise or lower the signal
# In short: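 Endothelial cells and PBMC from human donors are co-cultured, treated with chemicals and LPS, then assayed for IL-8 by ELISA after 24 h. Parallel SRB staining (0.1% SRB after 10% TCA fixation, 560 nm) flags cytotoxicity.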
# [7] = read-out: Interleukin-1 alpha (IL1a), IL1A (gene 3552); assay: BSK_LPS_IL1a: BioMAP Diversity Plus: LPS Assay for Interleukin-1 alpha (IL1a) Biomarker Activity (AID 2283080); conditions: primary human HUVEC with PBMC; actives raise or lower the signal
# In short: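 Measured: IL-1 alpha via ELISA at 24 h in LPS-activated human umbilical vein endothelium–PBMC co-culture. Baseline: DMSO, bidirectional fitting.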
# [8] = read-out: Monocyte Chemoattractant Protein-1 (MCP1), CCL2 (gene 6347); assay: BSK_LPS_MCP1: BioMAP Diversity Plus: LPS Assay for Monocyte Chemoattractant Protein-1 (MCP1) Biomarker Activity (AID 2283081); conditions: primary human HUVEC with PBMC; actives raise or lower the signal;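 as to AC50: secreted MCP-1 protein quantified by ELISA in culture supernatant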
# In short: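 LPS-stimulated HUVEC/PBMC co-culture; chemical, 24 h; MCP-1 by ELISA; bidirectional fit vs DMSO; cytotoxicity via SRB (0.1% stain, 10% TCA fix, 560 nm) in parallel wells.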
# [9] = BSK_LPS_PGE2: BioMAP Diversity Plus: LPS Assay for Prostaglandin E2 (PGE2) Biomarker Activity (AID 2283082); conditions: primary human HUVEC with PBMC; actives raise or lower the signal;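 as to AC50: secreted prostaglandin E2 measured by ELISA in LPS-stimulated co-culture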
# In short: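 Compounds were added to the LPS co-culture of endothelium and PBMC, and PGE2 was measured by ELISA after 24 h. Responses in either direction were fitted with DMSO as baseline.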
# [10] = BSK_LPS_SRB: Viability Assessment in the BioMAP Diversity Plus: LPS Assay (AID 2283079); conditions: primary human HUVEC with PBMC;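 also: total protein by sulforhodamine B absorbance as a cytotoxicity measure; measured one day after compound addition; fitted in both directions against DMSO so loss or gain of signal counts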
# In short: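 Overt cytotoxicity was gauged by sulforhodamine B total-protein staining in a primary human vascular endothelial and mononuclear cell co-culture 24 h post-dosing. Activity was fitted in both directions relative to DMSO.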
# E-selectin (Homo sapiens), sequence (P16581 whole entry, looked up): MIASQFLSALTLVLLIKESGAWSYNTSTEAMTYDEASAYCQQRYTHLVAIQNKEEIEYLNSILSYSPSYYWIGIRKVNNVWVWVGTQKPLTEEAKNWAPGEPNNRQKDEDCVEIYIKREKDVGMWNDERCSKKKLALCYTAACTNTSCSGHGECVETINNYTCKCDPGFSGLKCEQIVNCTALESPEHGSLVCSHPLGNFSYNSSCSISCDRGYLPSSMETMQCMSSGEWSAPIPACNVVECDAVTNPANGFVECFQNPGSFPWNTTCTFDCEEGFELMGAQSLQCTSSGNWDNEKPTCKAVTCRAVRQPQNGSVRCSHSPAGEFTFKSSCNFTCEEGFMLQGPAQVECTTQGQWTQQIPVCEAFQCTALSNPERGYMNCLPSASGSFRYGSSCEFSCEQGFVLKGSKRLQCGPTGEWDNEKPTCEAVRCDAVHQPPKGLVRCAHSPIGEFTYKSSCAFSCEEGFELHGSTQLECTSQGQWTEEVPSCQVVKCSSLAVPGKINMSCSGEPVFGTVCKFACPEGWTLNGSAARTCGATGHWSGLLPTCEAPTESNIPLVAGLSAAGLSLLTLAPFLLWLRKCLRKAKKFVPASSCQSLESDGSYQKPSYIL
compound,measurement,setting,value
ClC(Cl)=C(c1ccc(Cl)cc1)c1ccc(Cl)cc1,AC50,[1],20 µM (active)
same,AC50,[2],20 µM (active)
same,AC50,[3],38.7 µM (active)
same,AC50,[4],29.8 µM (active)
same,AC50,[5],30.6 µM (active)
same,AC50,[6],32.1 µM (active)
same,AC50,[7],26.6 µM (active)
same,AC50,[8],35.4 µM (active)
same,AC50,[9],8.02 µM (active)
CC#Cc1cc(C)nc(Nc2ccccc2)n1,outcome,[1],inactive
same,outcome,[2],inactive
same,outcome,[3],inactive
same,outcome,[4],inactive
same,outcome,[5],inactive
same,outcome,[6],inactive
same,outcome,[10],inactive
same,outcome,[7],inactive
same,outcome,[8],inactive
same,AC50,[9],8.96 µM (active)
O=C(N[C@H]1CN2CCC1CC2)c1cc2ccoc2cn1,outcome,[1],inactive
same,outcome,[2],inactive
same,outcome,[3],inactive
same,outcome,[4],inactive
same,outcome,[5],inactive
same,outcome,[6],inactive
same,outcome,[10],inactive
same,outcome,[7],inactive
same,outcome,[8],inactive
same,outcome,[9],inactive
CCC(C)c1cc([N+](=O)[O-])cc([N+](=O)[O-])c1O (configuration not stated),AC50,[1],11.6 µM (active)
same,AC50,[2],12.6 µM (active)
same,outcome,[3],inactive
same,AC50,[5],27 µM (active)
same,AC50,[6],27.5 µM (active)
same,AC50,[10],20 µM (active)
same,AC50,[7],29.2 µM (active)
same,AC50,[8],15 µM (active)
same,AC50,[9],6.51 µM (active)
CCOCCOC(C)=O,outcome,[1],inactive
same,outcome,[2],inactive
same,outcome,[3],inactive
same,outcome,[4],inactive
same,outcome,[5],inactive
same,outcome,[6],inactive
same,outcome,[10],inactive
same,outcome,[7],inactive
same,outcome,[8],inactive
same,outcome,[9],inactive
Nn1cnnc1,outcome,[1],inactive
same,outcome,[2],inactive
same,outcome,[3],inactive
same,outcome,[4],inactive
same,outcome,[5],inactive
same,outcome,[6],inactive
same,outcome,[10],inactive
same,outcome,[7],inactive
same,outcome,[8],inactive
same,outcome,[9],inactive
Clc1ccc(C(c2ccccc2Cl)C(Cl)(Cl)Cl)cc1 (configuration not stated),AC50,[1],10.7 µM (active)
same,AC50,[2],8.05 µM (active)
same,AC50,[3],21.6 µM (active)
same,AC50,[4],19.4 µM (active)
same,AC50,[6],21.9 µM (active)
same,AC50,[10],19.2 µM (active)
same,AC50,[7],20.8 µM (active)
same,AC50,[8],21.6 µM (active)
same,AC50,[9],4.54 µM (active)
C[C@]12CCC(=O)C=C1CC[C@@H]1[C@@H]2CC[C@]2(C)C(=O)CC[C@@H]12,outcome,[1],inactive
same,outcome,[2],inactive
same,outcome,[3],inactive
same,outcome,[4],inactive
same,outcome,[5],inactive
same,outcome,[6],inactive
same,outcome,[10],inactive
same,outcome,[7],inactive
same,outcome,[8],inactive
same,outcome,[9],inactive
Cc1ccccc1CO[C@@H]1C[C@@]2(C(C)C)CC[C@]1(C)O2,outcome,[1],inactive
same,outcome,[2],inactive
same,outcome,[3],inactive
same,outcome,[4],inactive
same,outcome,[5],inactive
same,outcome,[6],inactive
same,outcome,[10],inactive
same,outcome,[7],inactive
same,outcome,[8],inactive
same,outcome,[9],inactive
